The values below come from ChEMBL document CHEMBL3988442, “University of Dundee, Small-Polar-MMV Screening Library” (2021).

The target in the assay is AMP-activated protein kinase, AMPK (Homo sapiens) (UniProt P54646+O43741+P54619+Q9UGJ0+Q9Y478+Q13131+Q9UGI9). The experiment in a line: AMP-dependent Kinase enzyme assay. An in vitro enzyme assay that detects ADP turnover that is directly proportional to AMPK activity. This uses naive AMPK that is activated during the assay with MK-8722. Format: functional. Further details: scale not given: direction of the effect not stated beside the values. The conditions noted are these: 30 µM.
Take `CC(C)Oc1ccccc1CNC(=O)N(C)CC(F)F`: the Percent Effect worked out at 1.53%.

On to `COC[C@]1(O)CCN(c2cc(N3CCOCC3)ncn2)CC1(C)C`, for which the Percent Effect is -1.8%.

For the compound `O=C(c1ccc(Cl)s1)N1CCCn2nc(CN3CC[C@H](F)C3)cc2C1`, the Percent Effect is 3.24%.

Take `Clc1ccccc1CCn1ccnc1-c1cn(C2CCNCC2)nn1`: the Percent Effect is -7.28%. For `C=Cn1ncc(CN2CCC(c3ncc(Cl)cc3S(C)(=O)=O)CC2)c1C` the value was -0.153%; for `CCc1cnc(N2CCCC(CCC(N)=O)C2)nc1` (centres undefined), -6.19%.

As to `Cc1n[nH]c(C)c1CNc1ccc(-c2nc(C3CC3)no2)cn1`, the Percent Effect is -4.61%. `CC(C)COc1cncc(N2CCCC(CC(N)=O)C2)n1` (centres undefined): the Percent Effect is 10.7%. As for `COc1ccccc1CCNC(=O)CNCC1CN(C)CCO1` (centres undefined), the Percent Effect was -4.87%. For `CCCOc1ccc(Cl)cc1CNc1ncnc2oc(C)nc12` the value was 0.0102%; for `CC(=O)N1CCc2c(nc(N(C)C)nc2NCCCn2ccnc2C)C1`, 7.72%; for `CSCCC(=O)N1CCN(CC(O)C(C)(C)C)CC1` (centres undefined), -4.07%. Regarding `Cc1ncsc1C(=O)N1CCCC1c1c(C)nn(C)c1C` (centres undefined), the Percent Effect is 1.43%. For `CC(NC(=O)N1CCC1)c1ccc(S(N)(=O)=O)cc1` (centres undefined) the value was 7.72%; for `CC(c1nc(C2CC2)no1)N1CCc2c(ncn2C2CC2)C1` (centres undefined), 11.4%; for `CC(C(=O)NCC(C)(C)c1ccc2c(c1)OCCO2)n1cncn1` (centres undefined), 11.3%.

In the case of `CS(=O)(=O)c1ccc(CN2C[C@H]3CC[C@@H]2CN(c2ncccn2)C3)cc1`, the Percent Effect is 9.64%. As to `CC(C)c1nnc(NC(=O)Cc2csc(-c3nnc[nH]3)n2)s1`, the Percent Effect amounted to 6.49%. The result for `O=C(O)CCn1ccc2c(nnc3c(-c4ccc(F)cc4)cnn32)c1=O` reads 18.8%; that for `Cc1cccc(C)c1NC(=O)NCC1CCCN(C2CCOCC2)C1` (centres undefined), 5.67%. The result for `Cc1ccccc1C(=O)NC[C@@H]1CCN(C(=O)c2cccn2C)C[C@H]1O` reads -3.19%; that for `CC(=O)N[C@@H]1CN(C(=O)c2cccc(C(F)(F)F)c2)C[C@H]1O`, 5.07%.

As for `Cc1ncc2c(n1)CN(Cc1nc(-c3ccsc3)oc1C)CC2`, the Percent Effect is -40.6%. As to `CN(Cc1nc(C2CC2)no1)C1CCS(=O)(=O)C1` (centres undefined), the Percent Effect came out at 2.02%.

For the compound `CC(C)c1nc2n(n1)CC(NCc1cc3ccccc3o1)CC2` (centres undefined), the Percent Effect turned out to be 0.664%. The result for `Cc1ccc(OCC(=O)N2CCOCC(O)(CN3CCCC3)C2)cc1C` (centres undefined) reads 8.56%.

As for `CN(C)c1ccc(C(=O)Nc2ccn(CCc3ccncc3)n2)cn1`, the Percent Effect amounted to 14.4%. For `Cc1ccccc1CCC1CCCN(C(=O)Cc2cc(=O)[nH]c(N)n2)C1` (centres undefined) the value was -3.84%. For the compound `COc1ccc(-c2cc(C3CC3)c(C#N)c(N)n2)cc1F`, the Percent Effect turned out to be 9.02%. For `Cc1ccc(S(=O)(=O)Cc2nnc(C)n2C)cc1` the value was 6.55%; for `O=C(c1cnco1)N1CCC(Cc2cnc3ccccc3c2)CC1`, 18.4%; for `Cc1csc(NC(=O)NCCCN2CCC(C(N)=O)CC2)n1`, 1.03%.

Turning to `Cc1noc(CCCC(=O)N2CCNC(=O)C2)n1`, the Percent Effect was -2.32%. As to `Cc1nccn1-c1nccnc1C1CCCN(C)C1` (centres undefined), the Percent Effect came out at 1.28%. On to `Cc1cc(C)c(CNc2cnn(CC(O)CN(C)C)c2)c(C)c1` (centres undefined), for which the Percent Effect was -45.6%. On to `COc1c(C2CCCN2C(=O)c2ccc(C(N)=O)s2)c(C)nn1C` (centres undefined), for which the Percent Effect is -4.26%. As to `COCC[C@]1(O)CCN(CC(=O)NCc2ccccn2)C[C@H]1C`, the Percent Effect turned out to be 9.06%. For `CCn1cnnc1CNC(=O)N1CCOC(c2ccc(F)cc2)C1` (centres undefined) the value was -5.45%; for `COC(=O)c1ccc(N(C(=O)c2cc(Cl)ccn2)C(C)C)c(C)c1`, -4.91%.
